GLS inh: blocks human kidney-isoform glutaminase activity; GLS enzymatic activity, qHTS titration; Potency, µM (top dose mostly 45.5 µM), for inactives: at the highest dose activity change, negative = inhibition, usual class: inhibitors; O94925; hit rate 0.21% among 410,000; note: % is set by controls: 0 for no effect and ±100 for the full control effect
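Glutamate formation by hKGA was monitored fluorometrically using coupled glutamate oxidase, HRP and Amplex Red. Substrate was added as 1 mM L-glutamine solution; incubation was 30 min at RT after an initial read.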
12-LOX inh: blocks human arachidonate 12S-lipoxygenase. purified 12hLO, xylenol orange hydroperoxide absorbance. P18054. Potency, µM (highest dose often 108 µM), without a hit: at the top dose activity change, negative = inhibition, hits mostly inhibitors. AID 1671190. hit rate 1.1% among 580,000; note: % is set by controls: 0 for no effect and ±100 for the full control effect
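Purified human 12hLO at 150 nM in 25 mM Hepes, 0.01% Triton X-100, pH 7.0, preincubated 15 min at room temperature with compound. Reaction started with 40 uM arachidonic acid, 30 min at room temperature. Hydroperoxide measured by Fe-xylenol orange, 573/405 nm absorbance ratio.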
PTHR1 agonist: PTHR1 (human) receptor agonism | Potency, µM (doses to about 115 µM), for the others: top-dose activation, usual class: activators | HEK293 GP2 PTHR1 cells, GloSensor cAMP luminescence, 1 h | AID 743266 | hit rate 0.075% among 410,000 | Q03431; note: nearly all actives have a fitted effect of over 55% in size
Target sequence (Q03431 whole entry, looked up): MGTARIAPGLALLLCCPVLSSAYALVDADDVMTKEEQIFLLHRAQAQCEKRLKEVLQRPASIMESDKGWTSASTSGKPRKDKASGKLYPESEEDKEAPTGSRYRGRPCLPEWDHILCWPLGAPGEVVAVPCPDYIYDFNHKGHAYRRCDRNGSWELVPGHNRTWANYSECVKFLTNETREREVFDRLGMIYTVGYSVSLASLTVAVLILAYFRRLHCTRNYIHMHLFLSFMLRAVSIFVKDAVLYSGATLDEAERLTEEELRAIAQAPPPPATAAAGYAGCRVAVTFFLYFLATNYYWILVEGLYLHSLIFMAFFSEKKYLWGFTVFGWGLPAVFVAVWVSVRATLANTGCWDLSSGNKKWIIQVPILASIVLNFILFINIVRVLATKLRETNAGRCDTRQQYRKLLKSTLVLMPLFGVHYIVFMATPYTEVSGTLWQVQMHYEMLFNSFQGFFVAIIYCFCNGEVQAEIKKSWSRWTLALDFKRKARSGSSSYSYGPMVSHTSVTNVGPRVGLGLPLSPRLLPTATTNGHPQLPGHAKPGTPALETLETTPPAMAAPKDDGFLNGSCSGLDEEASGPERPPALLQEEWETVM
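HEK-293-derived GP2 cells expressing PTHR1 and a GloSensor cAMP reporter, 3,000/well, plated overnight, given luciferin plus IBMX (each 0.5 mM as added) for 1 h at 37 °C, then compound for 1 h at 37 °C. Luminescence was read after 15 min at room temperature.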
GRP78 ERSR act: inducers of ER stress response in human glioma cells; U87-MG GRP78 promoter luciferase reporter, 16 h; Potency, µM, without a hit: top-dose activation, most hits filed as activators; hit rate 0.02% among 420,000; AID 602332; note: series mostly up to about 76 µM; % of control where 0% means no effect; nearly all actives have a fitted effect of over 35% in size
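Stably transfected U87-MG glioma cells carrying a GRP78-based luciferase sensor; 16 h compound incubation. Luminescence end-point read 10 min after Bright-Glo addition at room temperature.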
GLP-1R agonist: agonists of human GLP-1 receptor; P43220; HEK293 GLP-1R CRE-luciferase, luminescence, 4-6 h; cells express a hypersensitive GLP-1R form; Potency, µM (highest dose often 45.6 µM), without a hit: top-dose activation, hits mostly activators; hit rate 0.007% among 380,000; AID 624172; note: % of control where 0% means no effect
GLP1R inv ag: GLP-1 receptor (human) inverse agonism | HEK293 GLP-1R CRE-luciferase, luminescence, 24 h; GLP-1R form is constitutively active | Potency, µM (series often up to 38.3 µM), inactives show top-dose activity change, negative = inhibition, usual class: inhibitors | hit rate 1.6% among 410,000 | AID 624417; note: % is set by controls: 0 for no effect and ±100 for the full control effect; nearly all actives have a fitted effect of over 55% in size
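HEK293 cells stably co-expressing constitutively active GLP-1R and a cAMP-responsive luciferase reporter were seeded in DMEM with 10% Nu serum, given compounds after 12 h, and incubated 24 h at 37 deg C. Luminescence was then read.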
Starred values were filed as active, the others as inactive; ! = a repeat was not active; [ ] = another dose, or the depositor's remark. This is a sample that favours compounds with a hit; in the whole collection about 2.3% have one here. Calls come from the whole dose curve; as a rule, active = well fitted curve in the direction sought with a large enough effect; inconclusive = small, poorly fitted or top-dose-only effect, or another doubt; inactive = no such curve, though single readings can be large; an effect the other way counts as inactive or inconclusive. Potency is the fitted concentration of half-maximal effect.

How did Cc1ccc(C(=O)CSc2nnc(CNc3ccc(C)cc3C)n2Cc2ccco2)cc1 do in these assays?
GLS inh: 9%; 12-LOX inh: 0%; PTHR1 agonist: inactive; GRP78 ERSR act: -6%; GLP-1R agonist: 0%; GLP1R inv ag: 10µM*

How did CC1CC(C)CN(C(=O)c2ccc3c(c2)N(Cc2ccccc2)CCS3)C1 (stereo unspecified) do in these assays?
GLS inh: 19%; PTHR1 agonist: inactive; GRP78 ERSR act: -4%; GLP-1R agonist: 19%; GLP1R inv ag: 11µM*

What do the screens show for `Cc1cc(C)cc(NC(=S)NC(=O)Cc2ccccc2)c1`?
GLS inh: 14%; 12-LOX inh: inconclusive; PTHR1 agonist: inactive; GRP78 ERSR act: -1%; GLP-1R agonist: 22%; GLP1R inv ag: inconclusive

What do the screens show for `OCCNCCCOc1cccc(Cl)c1Cl`?
12-LOX inh: 0%; GRP78 ERSR act: 6%

How did COc1ccnc2c1c(=O)n(Cc1ccc(Cl)cc1)c(=O)n2C do in these assays?
GLS inh: inconclusive; 12-LOX inh: 11%; PTHR1 agonist: -31%; GRP78 ERSR act: -6%; GLP-1R agonist: 12%; GLP1R inv ag: 19%

Results for CCCN(CCC)S(=O)(=O)N1CCCC(c2nncn2C)C1 (stereo unspecified) ?
12-LOX inh: -5%

Results for CCC(C(=O)NCc1ccco1)N(C(=O)CNS(=O)(=O)c1ccccc1)C1CCCCC1 (stereo unspecified) ?
GLS inh: -2%; 12-LOX inh: -22%; PTHR1 agonist: inactive; GRP78 ERSR act: -3%; GLP-1R agonist: -4%; GLP1R inv ag: 11%

Results for O=C(O)c1ccccc1-c1c2cc(I)c(=O)c(I)c-2oc2c(I)c(O)c(I)cc12 ?
GLS inh: inconclusive; 12-LOX inh: 35µM*!; PTHR1 agonist: -14%; GRP78 ERSR act: -4%; GLP-1R agonist: 0%; GLP1R inv ag: -15%

Results for CCOC(=O)C1Nc2ccc(C(=O)O)cc2C2C=CCC12 (stereo unspecified) ?
GLS inh: 3.2µM*; 12-LOX inh: 0%; PTHR1 agonist: -13%; GRP78 ERSR act: -6%; GLP-1R agonist: 4%; GLP1R inv ag: -27%

Results for CCN(CC)CCCCN1c2ccccc2Sc2ccccc21 ?
GLS inh: -12%; 12-LOX inh: 0%; PTHR1 agonist: inconclusive; GRP78 ERSR act: -7%; GLP-1R agonist: -2%; GLP1R inv ag: 5µM*

What do the screens show for `Cc1ccc(CN(Cc2ccco2)C(=O)COc2c(C)cc(C)cc2C)cc1`?
GLS inh: -7%; 12-LOX inh: inconclusive; PTHR1 agonist: -45%; GRP78 ERSR act: -2%; GLP1R inv ag: 2.8µM*

How did Cc1c(C(=O)Nc2ccc(F)cc2)cn2c(nc3ccccc32)c1C#N do in these assays?
GLS inh: -9%; 12-LOX inh: 1%; PTHR1 agonist: -11%; GRP78 ERSR act: -2%; GLP-1R agonist: 7%; GLP1R inv ag: 13%

Results for CC1=CC(C)C(C2OCC3(CO2)C(C)C=C(C)CC3C)C(C)C1 (stereo unspecified) ?
12-LOX inh: 5%

What do the screens show for `O=C(NC(c1ccc(F)cc1)c1ccc2ccccc2n1)C1CCN(Cc2ccc3ccccc3n2)CC1` (stereo unspecified)?
GLS inh: inconclusive; 12-LOX inh: 16µM*; PTHR1 agonist: 0%; GRP78 ERSR act: -1%; GLP-1R agonist: -2%; GLP1R inv ag: inconclusive

Results for COC1CCN(c2cc(-c3ccccn3)nc3c(C)noc23)CC1 ?
12-LOX inh: 18%[176 µM]

What do the screens show for `NN/C(=C\[N+](=O)[O-])Nc1ccc(Cl)cc1`?
GLS inh: 8%; 12-LOX inh: 35µM*; PTHR1 agonist: inactive; GRP78 ERSR act: 5%; GLP-1R agonist: 5%; GLP1R inv ag: -45%

Results for COc1ccccc1NS(=O)(=O)c1cc(C(=O)NCC(c2ccco2)N2CCCCC2)ccc1C (stereo unspecified) ?
GLS inh: 12%; 12-LOX inh: 17%; PTHR1 agonist: -60%; GRP78 ERSR act: -4%; GLP-1R agonist: 10%; GLP1R inv ag: 10µM*

How did Cc1c(-c2ccccc2)nc2ccccc2c1C(=O)OCC(=O)NC(C)C do in these assays?
12-LOX inh: 20%

Results for Cc1nc(NCc2ccco2)sc1C(=O)NCC(C)C ?
12-LOX inh: 6%

How did Cc1ccc(CN(Cc2ccco2)C(=O)COc2cccc(C)c2C)o1 do in these assays?
GLS inh: -12%; 12-LOX inh: 0%; PTHR1 agonist: -9%; GRP78 ERSR act: -2%; GLP1R inv ag: 11µM*

What do the screens show for `CCOC(=O)c1ccc(N2C(=O)c3n[nH]c(-c4ccco4)c3C2c2ccc([N+](=O)[O-])cc2)cc1` (stereo unspecified)?
GLS inh: -3%; 12-LOX inh: -29%; PTHR1 agonist: -34%; GRP78 ERSR act: 1%; GLP-1R agonist: -10%; GLP1R inv ag: 7.1µM*

How did COc1ccc(-c2nc3c(c(=O)[nH]2)CCN(S(=O)(=O)c2cccc4cccnc24)C3)cc1 do in these assays?
12-LOX inh: 33%

Results for COc1ccc(N(C(=O)c2ccco2)S(=O)(=O)c2cc(OC)ccc2OC)cc1 ?
GLS inh: -1%; 12-LOX inh: 5%; PTHR1 agonist: -3%[57.5 µM]; GRP78 ERSR act: 40µM*; GLP-1R agonist: 1%; GLP1R inv ag: -28%

How did Cc1ccccc1C(=O)N1CCN(c2ccc(NC(=O)CSc3ccc(Cl)cc3)cc2)CC1 do in these assays?
GLS inh: 28%; 12-LOX inh: 4%; PTHR1 agonist: -16%[57.5 µM]; GRP78 ERSR act: -3%; GLP-1R agonist: -3%; GLP1R inv ag: 7.1µM*

What do the screens show for `CC(C)(C)C(=O)Nc1cc(C(F)(F)F)ccc1N1CCOCC1`?
GLS inh: -1%; 12-LOX inh: -5%; PTHR1 agonist: -18%[57.5 µM]; GRP78 ERSR act: -4%; GLP-1R agonist: 0%; GLP1R inv ag: 3%

How did CC(=O)OCC1=C(C(=O)O)N2C(=O)C(NC(=O)CCn3nc(C)c(Cl)c3C)C2SC1 (stereo unspecified) do in these assays?
GLS inh: -1%; 12-LOX inh: -27%; PTHR1 agonist: -16%; GRP78 ERSR act: -1%; GLP-1R agonist: 0%; GLP1R inv ag: 19%

Compound activity (PubChem BioAssay)
